High-throughput results from PubChem.
In the library only some 11% were active in any assay of this set; here they are far more common.
Pf growth 96h – Primary qHTS for delayed death inhibitors of the malarial parasite plastid, 96 hour incubation; Potency, µM (doses to about 28.7 µM), usual class: inhibitors; AID 504834, 2011; 320,000 compounds, 6.9% hits; P. falciparum luciferase reporter growth, 96 h
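Plates of compound plus infected erythrocytes (2% hematocrit, 0.05% parasitemia final) incubate 96 hours, 37 C, 5% CO2. Detection reagent added; reduced luminescence from the parasites' luciferase reporter flags inhibition.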
HCV inhibitor – qHTS Assay for Inhibitors of Hepatitis C Virus (HCV) | 340,000 compounds, 3.4% hits | Potency, µM (highest dose often 41.8 µM), usual class: inhibitors | Huh7.5.1 HCVcc-Cre infection, luciferase reporter, 44 h
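After 44 h co-culture of compound, cells and HCVcc-Cre (~0.5 moi), substrate is added for 15 min at room temperature and luciferase measured over 15 sec. Cells were seeded at 1,000/well and pre-cultured 4 h.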
Pf growth 48h – Primary qHTS for delayed death inhibitors of the malarial parasite plastid, 48 hour incubation; P. falciparum luciferase growth in erythrocytes, 48 h; Potency, µM (titrated, usually from 28.7 µM), actives largely listed as inhibitors; 310,000 compounds, 5.9% hits
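Growth was read as firefly luciferase luminescence after a 48 h, 37 C, 5% CO2 exposure of compounds to reporter-bearing P. falciparum cultures (0.1% parasitemia, 2% hematocrit final) in Albumax-supplemented RPMI 1640.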
NS1 inh – qHTS Assay for Inhibitors of Influenza NS1 Protein Function; Potency, µM (highest dose often 46.1 µM); 270,000 compounds, 0.4% hits; calls by dose curve; note: actives are rising curves; nearly all actives have a fitted effect of over 50% in size
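A cell-based growth assay was used: compounds that relieve NS1-induced slow growth of budding yeast raise OD600. Assay medium was yeast nitrogen base with ammonium sulphate and -URA supplement, pH 6.0, with 2% galactose.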
Vaccinia Venus – qHTS for Stage-Specific Inhibitors of Vaccinia Orthopoxvirus: Venus Reporter Primary qHTS; Potency, µM (titrated, usually from 36.5 µM), actives largely listed as inhibitors; Vaccinia virus Venus reporter expression, fluorescence; AID 720580, 2013; 330,000 compounds, 0.46% hits; calls by dose curve; tested in A549 cells; note: nearly all actives have a fitted effect of over 30% in size
VACV mCherry inh – qHTS for Stage-Specific Inhibitors of Vaccinia Orthopoxvirus: mCherry Reporter Primary qHTS; AID 720579, 2013; Potency, µM (highest dose often 36.5 µM), usual class: inhibitors; Vaccinia virus mCherry reporter infection, fluorescence; 310,000 compounds, 0.63% hits; calls by dose curve; tested in A549 cells; note: nearly all actives have a fitted effect of over 35% in size
A number is an active result; n = inactive; u = inconclusive; x = not tested or not shown; [ ] = dose if it differs, or a comment. Unless noted, calls come from the whole dose curve; as a rule, active = well fitted inhibition curve with a large enough effect; inconclusive = small, poorly fitted or top-dose-only effect, or another doubt; inactive = no such curve, though single readings can be large or run the other way.

SMILES	Pf growth 96h	HCV inhibitor	Pf growth 48h	NS1 inh	Vaccinia Venus	VACV mCherry inh
COc1ccccc1OCC(=O)N1CC2(C)CC1CC(C)(C)C2 (stereo not given)	x	n	n	n	n	n
COC(=O)C1=C(c2cccc(OCc3ccccc3)c2)C[C@@H]2CC[C@H]1N2C(=O)NCc1ccc(F)cc1	9.3µM	u	12µM	x	u	n
Cc1cnn(-c2cc(N/N=C/c3ccccc3F)ncn2)c1	13µM	n	n	n	n	x
CCCCn1c(N)c(N(Cc2ccccc2OC)C(=O)c2cc(CC)c(C)s2)c(=O)[nH]c1=O	u	n	13.1µM	x	n	n
Cc1ccccc1NC(=O)CSc1nc(COc2ccccc2)nc2ccccc12	u	n	u	n	n	n
COc1ccc(C[C@@H]2C(=O)N[C@H](C)C(=O)N(C)[C@@H]3C(=O)N(C)[C@@H](Cc4ccc(O)c(c4)Oc4ccc(cc4)[C@H]3O)C(=O)N[C@@H](C)C(=O)N[C@H](C)C(=O)N2C)cc1	x	x	x	n	x	x
CCc1nn(CCCC(=O)NCc2ccccc2C)c(=O)c2cc3occc3n12	n	u	n	n	n	n
COc1ccc(OCCn2c(N)nc3ccccc32)cc1	u	u	u	n	n	n
C=CCc1cc(C=C2C(=O)N(C)C(=O)N(C)C2=O)cc(OCC)c1OCc1ccccc1	n	n	n	n	n	n
Cc1ccc(/C=C2/Sc3ccccc3N(CC(=O)NCC3CCCO3)C2=O)cc1 (stereo not given)	n	u	n	n	n[7.34 µM]	n[7.34 µM]
CCC12C(=O)C(CC)(C(c3ccccc3)=C1c1ccccc1)[C@@H]1C(=O)N(c3ccc(C)cc3)C(=O)C12 (stereo not given in full)	u	n	u	n	n	n
CC(C)(C)c1csc(NC(=O)c2ccccc2O)n1	n	22.4µM	n	n	u	u
CC12CCC(=O)N1C(C(=O)Nc1ccccc1N1CCCC1)CS2 (stereo not given)	x	u	x	x	n	u
Cn1c(-c2ccc(F)cc2)cnc1NCc1cc2c(cc1[N+](=O)[O-])OCO2	n	12.6µM	11.7µM	u	n	n
CC1(C)Cc2c(cnn2-c2ccccc2)C(NC(=O)CCCN2CCCCC2=O)C1 (stereo not given)	6.57µM	n	n	n	n	n
CCCc1nc(NCCCOCC)c2nnn(Cc3ccccc3)c2n1	12µM	n	n	n	x	x
COc1ccc(NC(=O)c2cc(C3CCCCN3C(=O)c3ccc(C#N)cc3)on2)c(C)c1 (stereo not given)	x	x	x	x	n	n
CCn1c2ccccc2c2cc(NC(=O)CSc3nnc(-c4ccccc4)o3)ccc21	x	7.1µM	n	n	n	u
Cc1ccc(-c2onc(C)c2C)cc1S(=O)(=O)N1CC(C)Oc2ccccc21 (stereo not given)	n	12.6µM	14.7µM	n	n[7.34 µM]	n[7.34 µM]
COc1ccc(/C=N/NC(=O)C(=O)/C=C2\NC3(CCCC3)Cc3ccccc32)cc1	u	10µM	u	n	u	u
CCOC(=O)C1=NNC(C(=O)c2ccccc2)C1c1ccc(Cl)cc1 (stereo not given)	n	u	n	n	n	n
CC(C)c1ccc(/C=C/C(=O)Nc2nc3ccc([N+](=O)[O-])cc3s2)cc1	2.33µM	n	u	u	x	x
COc1ccccc1N1CCN(C(c2cc3ccc(C)cc3[nH]c2=O)c2nnnn2C2CCCC2)CC1 (stereo not given)	n	n	1.9µM	n	x	x
N#Cc1ccc(C(C(=O)NC2CCCCC2)n2c(=O)c(-c3ccco3)nc3ccccc32)cc1 (stereo not given)	x	x	x	x	n	n
O=C(NC(=S)N(Cc1ccccc1)c1ccccn1)C1CCCCC1	n	n	n	n	n	n
SMILES	Pf growth 96h	HCV inhibitor	Pf growth 48h	NS1 inh	Vaccinia Venus	VACV mCherry inh
CCCCS(=O)(=O)/C=C\C=C/S(=O)(=O)CCCC	u	2.51µM	9.28µM	n	11.2µM	x
CC(C)C1Cc2[nH]c(=S)[nH]c(=O)c2C(c2ccc(Cl)cc2)O1 (stereo not given)	x	x	x	x	n	n
COc1ccc(C(=O)Nc2nnc(-c3ccccc3)s2)cc1	n	n	n	n	n	n
CN1C(=O)NC(NC(=O)c2cccs2)(C(F)(F)F)C1=O (stereo not given)	n	n	n	n	x	x
Cc1cccnc1NCc1ccc(O)c2ncccc12	n	10µM	u	n	u	14µM
CN(C)S(=O)(=O)c1ccc(N2CCCC2)c(C(=O)OCC(=O)NC2CCCCC2)c1	u	n[8.37 µM]	u	x	n	n
O=C(NCCc1ccc(Cl)cc1)c1cc(S(=O)(=O)N2CCCC2)ccc1F	x	x	x	x	n	n
CCOC(=O)N1CCN(C(=O)CSc2nnc3[nH]c(=O)c(C)c(C)n23)CC1	u	n	9.3µM	x	n	n
Cc1ccc(S(=O)(=O)N/N=c2\oc3ccccc3cc2C(=O)Nc2cccc(C)c2)cc1	n	n	n	n	x	x
Cc1ccc(CNC(=O)CSCc2ccccc2F)cc1	u	n	n	x	n	n
CCC(CC)c1nnc(NC(=O)CCc2ccc(OC)cc2)s1	n	n	n	n	n	n
CCOC(=O)c1c(NC(=S)NC)sc2c1CC(C)(C)SC2	n	u	4.15µM	n	n	n
Cc1cc(NC(=O)CSc2nnc(-c3ccccc3)o2)no1	12µM	n	u	x	n	n
COc1ccc(S(=O)(=O)N(CCc2ccccc2)CC(=O)O)cc1OC	x	n	n	n	n	n
COc1ccc(-c2noc(CN(C(=O)c3c(-c4ccccc4Cl)noc3C)C(C)C)n2)cc1	x	u	10.4µM	n	n	x
O=C(NNS(=O)(=O)c1ccccc1[N+](=O)[O-])c1cccc([N+](=O)[O-])c1	n	n	n	n	n	n
Cc1ccc2c(c1)CC1(CN2C)C(=O)OC2(CCCCC2)OC1=O	n	n	n	n	u	n
CSCCC(NC(=O)c1ccccc1)C(=O)NCC(C)(C)N1CCOCC1 (stereo not given)	n	n	u	x	x	x
O=C(NCCc1ccccc1)C1CC(=O)N(C2CCCCCC2)C1 (stereo not given)	n	n	n	n	n	n
COc1ccc(-c2sc3ccc(N4CCOCC4)cc3c2C#Cc2ccsc2)cc1	x	u	x	x	n	u
CCc1c(C)sc(NC(=O)OC)c1C(=O)N1CCCCC1	n	n	n	n	x	x
CCOc1ccccc1O[C@@H](c1ccccc1)[C@@H]1CNCCO1	13µM	x	u	x	x	x
S=C(Nc1cccc(Cl)c1Cl)Nn1cnnc1	2.33µM	n	n	n	n	n
O=c1c2sccc2n(Cc2cc(=O)n3ccccc3n2)c(=O)n1-c1ccccc1	4.7µM	n	n	n	n	n
COc1cc(/C=N/NC(=S)Nc2cccc(Cl)c2C)ccc1OCC(=O)N1CC(C)OC(C)C1 (stereo not given)	u	11µM	9.3µM	u	n	n
Cc1nn(CC(=O)N2CCC(C(N)=O)CC2)c(=O)c2nn(-c3ccccc3)c(C)c12	n	n	n	n	x	x
CCOc1ccc(N(CC(=O)Nc2cccc(Cl)c2)S(=O)(=O)c2c(C)noc2C)cc1	n	12.6µM	x	n	n	n
CC1CCCN(CCCNC(=O)c2cn(C)c3ccc(S(=O)(=O)N(C)C4CCCCC4)cc3c2=O)C1 (stereo not given)	n	n	13.1µM	n	n	n
Oc1ccccc1-c1cnc2cccnn12	x	x	x	x	n	n
Cn1c(-c2ccc(Cl)cc2)cnc1NCc1cc2c(cc1[N+](=O)[O-])OCO2	n	u	u	n	n	n
